Consider 25 compounds from PubChem BioAssay (Tox21).

Structures are written as SMILES. Several values for one entry are separate records, joined by “and”; a condition that tells them apart may be missing. Equal values may be shown once. Inconclusive results are not listed. More than one record can exist for a structure, and the calls need not agree. Activity calls are given as the source filed them. Calls follow the shape of the dose curve; as a rule, active = well fitted curve in the direction sought with a large enough effect in the repeat runs; inconclusive = weak or mixed curves; inactive = no such curve, though single readings can be large; an effect the other way counts as inactive or inconclusive.

Assay [1] can be described thus: A CellTox Green Cytotoxicity Assay to monitor cytotoxicity in HepG2 cells - 16 hour (AID 1224876). Also: nearly all actives have a fitted effect of over 45% in size. Also: potency is read from the fitted curve at half-maximal effect. The gist of the method: (§1)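 Using 1536-well format, dye-containing HepG2 suspension was seeded, allowed 5 h at 37 C/5% CO2, dosed by pintool with compounds, positive and negative controls, and imaged for fluorescence across 40 h.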
Assay [2] is described as follows: qHTS RealTime-Glo MT Cell Viability Assay in HepG2 cells - 32 hour (AID 1224877). Also: nearly all actives have a fitted effect of over 55% in size. The gist of the method: (§2)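 HepG2 cells were seeded at 600 cells/well together with NanoLuc luciferase and a cell-permeant prosubstrate, preincubated 5 h at 37 C/5% CO2, then pin-dosed with compounds in DMSO. Nonlytic luminescence from viable cells was read at each time point.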
A general note: qHTS replaces the single test concentration by a dilution series.

Assay [3] is described as follows: A CellTox Green Cytotoxicity Assay to monitor cytotoxicity in HepG2 cells - 24 hour (AID 1224878). Also: nearly all actives have a fitted effect of over 45% in size. Also: potency is read from the fitted curve at half-maximal effect. The gist of the method: as §1
The nature of assay [4]: A CellTox Green Cytotoxicity Assay to monitor cytotoxicity in HepG2 cells - 40 hour (AID 1224879). Also: nearly all actives have a fitted effect of over 40% in size. Also: potency is read from the fitted curve at half-maximal effect. The gist of the method: as §1
A short description of assay [5]: qHTS RealTime-Glo MT Cell Viability Assay in HEK293 cells - 0 hour (AID 1224880). Also: top concentration of the series differs between compounds; nearly all actives have a fitted effect of over 45% in size. The gist of the method:
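Viable HEK293 cells reduce a cell-permeant prosubstrate; the product diffuses out and is consumed by NanoLuc in the medium to give light. Compounds went in after a 5 h incubation and plates were read over the treatment course.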

Assay [6] in a line: A CellTox Green Cytotoxicity Assay to monitor cytotoxicity in HEK293 cells - 32 hour (AID 1224881). Also: nearly all actives have a fitted effect of over 40% in size. Also: potency is read from the fitted curve at half-maximal effect. The gist of the method:
(§3)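 Fluorescence intensity, read at 0, 8, 16, 24, 32 and 40 h of compound treatment, reflected dye binding to DNA of dead HEK293 cells; compounds (23 nL, DMSO) were added 5 h after plating cells with reagent.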

Assay [7] in a line: A CellTox Green Cytotoxicity Assay to monitor cytotoxicity in HepG2 cells - 0 hour (AID 1224882). Also: nearly all actives have a fitted effect of over 35% in size. The gist of the method:
as §1

The nature of assay [8]: A CellTox Green Cytotoxicity Assay to monitor cytotoxicity in HepG2 cells - 32 hour (AID 1224883). Also: nearly all actives have a fitted effect of over 50% in size. Also: potency is read from the fitted curve at half-maximal effect. The gist of the method:
as §1

Assay [9] in a line: A CellTox Green Cytotoxicity Assay to monitor cytotoxicity in HEK293 cells - 8 hour (AID 1224884). Also: nearly all actives have a fitted effect of over 35% in size. The gist of the method:
as §3

Assay [10] can be described thus: qHTS RealTime-Glo MT Cell Viability Assay in HepG2 cells - 16 hour (AID 1224885). Also: nearly all actives have a fitted effect of over 50% in size. The gist of the method: as §2

Take `CCCCC(CC)COC(=O)CS` (stereo not drawn): the Potency result in assay [1], in assay [3], in [4], in [5], in [6] and in assay [8] was “inactive” in each case. Further, the outcome in assay [2], in [7] and in [9] was inactive.
For `FC(F)(F)c1ccc(Cl)c(Cl)c1`, the Potency entry in [1], in [3], in assay [4], in [5], in assay [6] and in assay [8] was “inactive” each time. Further, the compound was classed as inactive in assay [2], in assay [7] and in [9].
`CCCCCC1=CCCC1=O`: the Potency result in assay [1], in assay [3], in assay [4], in [5], in [6] and in assay [8] was “inactive” throughout. The outcome in assay [2], in [7], in assay [9] and in [10] was inactive.
Take `CC(=O)CC(=O)Nc1ccccc1C`: the Potency result in assay [1], in assay [3], in assay [4], in assay [5], in assay [6] and in assay [8] was “inactive” throughout. Also, the compound was classed as inactive in assay [2], in assay [7] and in [9].
Consider `O=C(OCCOCCOC(=O)c1ccccc1)c1ccccc1`, for which the Potency entry in assay [1], in assay [3], in assay [4], in assay [5], in assay [6] and in [8] was “inactive” each time. Also, the call in assay [2], in [7] and in assay [9] was inactive.
As for `CCCCN(CCCC)CCCC`, the Potency entry in assay [1], in [3], in assay [4], in [5], in assay [6] and in assay [8] was “inactive” each time. Besides, the outcome in [2], in assay [7] and in assay [9] was inactive.
Regarding `Oc1cccc2ccccc12`, the Potency result in [1], in [3], in [4], in assay [5], in [6] and in [8] was “inactive” throughout. Also, the compound was classed as inactive in assay [2], in [7] and in [9].
As for `CCN(CC)c1ccc(C(=O)c2ccccc2C(=O)O)c(O)c1`, the Potency result in assay [1], in [3], in assay [4], in assay [5], in assay [6] and in [8] was “inactive” in each case. Moreover, the result in assay [2], in assay [7] and in assay [9] was inactive.
In the case of `CC1=C(C)S(=O)(=O)CCS1(=O)=O`, the Potency entry in [1], in [3], in assay [4], in assay [5], in assay [6] and in [8] was “inactive” throughout. The compound was called inactive in [2], in assay [7], in assay [9] and in [10].
`C[Si](O[Si](C)(C)C)O[Si](C)(C)C`: the Potency entry in assay [1], in [3], in assay [4], in [5], in assay [6] and in assay [8] was “inactive” throughout. In addition, the compound was classed as inactive in [2], in [7] and in assay [9].
Consider `CCCCCOC(C)=O`, for which the Potency entry in [1], in assay [3], in [4], in assay [5], in assay [6] and in assay [8] was “inactive” each time. The call in assay [2], in assay [7] and in assay [9] was inactive.
As to `O=C(O)c1ccc(C(=O)O)cc1`, the Potency result in [1], in [3], in assay [5], in [6] and in [8] was “inactive” each time. Further, the compound was classed as inactive in assay [2], in assay [7], in [9] and in assay [10]. In addition, the Potency result in [4] is “inactive and 15.5 µM (active)”.
Consider `O=[N+]([O-])c1ccc(/C=C/c2ccc([N+](=O)[O-])cc2S(=O)(=O)O)c(S(=O)(=O)O)c1`, for which the Potency entry in assay [1], in assay [3], in assay [4], in assay [5], in [6] and in assay [8] was “inactive” in each case. The result in assay [2], in assay [7] and in assay [9] was inactive.
With `COCCCOc1ccnc(CS(=O)c2nc3ccccc3[nH]2)c1C` (stereo not drawn), the Potency entry in assay [1], in assay [3], in assay [4], in [5], in [6] and in assay [8] was “inactive” each time. In addition, the outcome in [2], in assay [7] and in assay [9] was inactive.
For the compound `CN(C)CCOCCN(C)C`, the Potency result in assay [1] was “inactive and 43.6 µM (active)”; in assay [3], “inactive and 49 µM (active)”; in assay [4] it was “inactive and 49 µM (active)”; in [6], “inactive and 49 µM (active)”; in assay [8], “inactive and 49 µM (active)”. For the same compound, the outcome in [2], in [7], in assay [9] and in assay [10] was inactive. The Potency entry in [5] was “inactive”.
In the case of `CCOC(=O)NNc1nncc2ccccc12`, the Potency result in assay [1], in assay [3], in assay [5], in assay [6] and in [8] was “inactive” throughout. The result in assay [2], in assay [7] and in [9] was inactive.
For the compound `O=C(O)[C@H](O)[C@@H](O)[C@H](O)[C@H](O)CO`, the Potency entry in assay [1], in [3], in assay [4], in assay [5] and in [8] was “inactive” throughout. Further, the result in assay [2], in assay [7] and in assay [10] was inactive.
As to `c1ccc(OCCOc2ccccc2)cc1`, the Potency result in assay [1], in [3], in assay [4], in assay [5], in assay [6] and in assay [8] was “inactive” in each case. Further, the result in [2], in [7], in assay [9] and in assay [10] was inactive.
Regarding `C#C[C@]1(O)CC[C@H]2[C@@H]3CCC4=CC(=O)CC[C@@H]4[C@H]3CC[C@@]21C`, the Potency result in [1], in [3], in assay [4], in [5], in assay [6] and in assay [8] was “inactive” throughout. In addition, the call in [2], in [7], in [9] and in assay [10] was inactive.
As to `CCc1ccc(CCOc2ccc(CC3SC(=O)NC3=O)cc2)nc1` (stereo not drawn), the Potency entry in [1], in [3], in assay [4], in assay [5], in assay [6] and in assay [8] was “inactive” each time. Besides, the result in assay [2], in assay [7], in assay [9] and in [10] was inactive.
For `C#CCN(C)Cc1ccccc1`, the Potency result in assay [1], in [3], in assay [4], in assay [5], in [6] and in assay [8] was “inactive” throughout. The call in [2], in [7], in assay [9] and in assay [10] was inactive.
For the compound `Nc1cc([N+](=O)[O-])ccc1O`, the Potency result in assay [1], in [3], in assay [4], in [5], in assay [6] and in assay [8] was “inactive” throughout. The call in assay [2], in [7], in [9] and in assay [10] was inactive.
`O=C1CCC(N2C(=O)c3ccccc3C2=O)C(=O)N1` (stereo not drawn): the Potency entry in [1], in assay [3], in [4], in assay [5], in assay [6] and in assay [8] was “inactive” throughout. Further, the outcome in [2], in assay [7], in assay [9] and in assay [10] was inactive.
As to `Cc1cnc(C(=O)NCCc2ccc(S(=O)(=O)NC(=O)NC3CCCCC3)cc2)cn1`, the Potency result in assay [1], in [3], in assay [4], in assay [5], in assay [6] and in assay [8] was “inactive” in each case. The result in assay [2], in assay [7], in [9] and in assay [10] was inactive.
As to `c1ccc2c(c1)ccc1ccccc12`, the Potency result in assay [1], in assay [3], in assay [4], in assay [5] and in assay [8] was “inactive” each time. For the same compound, the outcome in [2], in assay [7] and in assay [9] was inactive.
